Screens (PubChem)
This is a sample that favours compounds with a hit; in the whole collection about 4.1% have one here.
hcDAF-12 act: H. contortus DAF-12 activation, primary screen. HEK293 hcDAF-12 lit1-tk-luc reporter, luminescence; 0% DMSO, 100% Δ7-dafachronic acid. activation, % at 6.8 µM. hit rate 1.4% among 370,000;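 active = activation above the mean of all tested compounds plus 3 SD, cut at about 5.5% in these data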;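 note: 100% = response to 3 µM Δ7-dafachronic acid high control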
ssDAF-12 act: S. stercoralis DAF-12 activation, primary screen | HEK293 ssDAF-12/GRIP1 lit1-tk-luc reporter, luminescence; % of 3 µM dafachronic acid response | AID 652126 | hit rate 1% among 370,000 | activation, % at 6.8 µM;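 active = activation above the mean over all tested compounds plus 3 SD, cut at about 0.9% in these data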;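 note: 0% = DMSO-only wells and 100% = 3 µM delta7-dafachronic acid wells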
hgDAF-12 ag: hgDAF-12 agonism, primary luciferase screen | hit rate 1.8% among 370,000 | HEK293 GAL4-hgDAF12 UAS-luciferase reporter, agonist luminescence; normalized to butyrate control | activation, % at 6.8 µM;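 active = activation above a cutoff set at the mean of all screened compounds plus 3 SD, cut at about 10% in these data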;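 note: 0% = DMSO wells and 100% = sodium butyrate wells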
DAX1 inh-1: NR0B1 (DAX1) inhibition | hit rate 0.99% among 340,000 | HEK293 Gal4-DAX1 luciferase reporter, luminescence | AID 504766 | inhibition, % at 6.75 µM;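 active = inhibition above the mean over all tested compounds plus 3 SD, cut at about 4.2% in these data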;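 note: 0% = DAX1-transfected cells with DMSO and 100% = empty-vector control cells with DMSO; inhibition shows as a rise in luminescence from relieved DAX1 repression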
DAX1 inh-2: blocks DAX1 repression of SF-1 activated StAR promoter; HEK293T StAR-luciferase reporter, SF-1/DAX-1 repression relief; inhibition, % at 6.8 µM; hit rate 1.1% among 370,000; AID 652010;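 active = inhibition above the mean over all tested compounds plus 3 SD, cut at about 3.6% in these data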;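 note: 0% = DAX-1 cells with DMSO and 100% = cells lacking DAX-1 with DMSO; higher inhibition means more luminescence from relief of DAX-1 repression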
hgDAF12 conf: confirmation of H. glycines DAF-12 agonists. shares compounds with hgDAF-12 ag. HEK293 GAL4-hgDAF12 luciferase reporter, agonist mode; percent of butyrate response. activation, % at 6.8 µM. hit rate 80% among 3,300;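 active = mean activation over triplicate wells above the hit cutoff derived from the earlier primary screen, cut at about 11% in these data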;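 note: 0% = DMSO low control and 100% = 2 mM sodium butyrate high control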
LXR ag 2: counter-screen for DAF-12 agonists: agonists of human LXR-beta. shares compounds with hgDAF-12 ag. HEK293 Gal4-LXR luciferase reporter, 24 h. activation, % at 6.8 µM. 3,300 tested, under 10 active. AID 743051;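 active = mean activation of the triplicate above a set limit carried over from the primary screen, none filed active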
Target sequence (P55055 whole entry, looked up, the tested form may be a part): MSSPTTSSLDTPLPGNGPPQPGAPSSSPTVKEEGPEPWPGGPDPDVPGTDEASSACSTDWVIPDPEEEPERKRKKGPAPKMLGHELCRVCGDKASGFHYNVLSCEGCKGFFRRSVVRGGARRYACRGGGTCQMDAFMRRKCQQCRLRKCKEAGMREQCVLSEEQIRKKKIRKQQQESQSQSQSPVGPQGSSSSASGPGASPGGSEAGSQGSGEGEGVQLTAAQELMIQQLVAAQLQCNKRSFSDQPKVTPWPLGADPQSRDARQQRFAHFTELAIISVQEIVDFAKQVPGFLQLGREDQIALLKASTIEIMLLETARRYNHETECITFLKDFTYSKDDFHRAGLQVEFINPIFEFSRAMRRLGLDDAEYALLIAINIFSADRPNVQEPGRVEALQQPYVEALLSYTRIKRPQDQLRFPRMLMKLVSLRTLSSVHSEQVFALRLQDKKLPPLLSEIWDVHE
The depositor's hits bear a star; / = no result shown.

SMILES	hcDAF-12 act	ssDAF-12 act	hgDAF-12 ag	DAX1 inh-1	DAX1 inh-2	hgDAF12 conf	LXR ag 2
COc1ccc(Cn2ccc3ccc(-c4ccc5ccn(Cc6ccccc6)c5c4)cc32)cc1	2	1	9	/	0	/	/
c1ccc(-c2cc3nccc(-c4ccccn4)n3n2)cc1	4	0	23*	4	1	16*	1
CC1CC1c1ccc(/C=C(\C#N)C(=O)Nc2ccc(Cl)cc2)o1 (centres undefined)	3	0	14*	1	2	14*	1
O=C(Cc1cccc(F)c1)Nc1ccc2c(c1)CCC2	-1	-1	4	-1	0	/	/
COc1ccc(CCNC(=O)Nc2ccccc2[N+](=O)[O-])cc1	1	-1	16*	/	2	5	0
Fc1cccc(Cl)c1CN1CCN(c2nc3ccccc3s2)CC1	6	1	13*	4	3	11*	0
O=C(Nc1ccc(CN2CCOCC2)cc1)c1ccc(Cl)cc1Cl	-4	-2	-2	-1	-1	/	/
CSc1ccc(/C=N/NC(=O)c2cccs2)cc1	6.3*	0	16*	/	3	18*	1
CCCCC(CC)c1nnc(NC(=O)c2cccs2)s1 (centres undefined)	-1	-2	-3	1	0	/	/
CC(C)(C)NC(=S)NNC(=O)c1cccc(Br)c1	1	-1	21*	2	1	5	0
Cc1ccc(C(=O)c2coc3ccc(O)cc23)cc1	5	1.1*	18*	2	4	22*	1
CC1=C2N=C(N)N(Cc3ccccc3)C(Cc3ccccc3)C2n2c(=O)n(-c3ccccc3)c(=O)n2C1 (centres undefined)	1	-1	2	/	0	/	/
COc1ccccc1Cc1c(-c2ccc(Cl)cc2)nc2c(C)cc(Br)cn12	4	0	3	/	-3	/	/
O=C(NNC1=NCCCCC1)Nc1cccc(Cl)c1	5	0	19*	1	2	18*	0
COc1ccc(Nc2nc(N)nc(CSc3nccn3C)n2)cc1	3	0	21*	1	3	13*	0
Cc1ccccc1S(=O)(=O)N1CCC(c2nc3ccccc3o2)CC1	-3	-1	-1	/	0	/	/
CC(=O)Nc1cccc(C(=O)N/N=C/c2ccccc2F)c1	5	1	14*	3	3.7*	20*	1
COC(=O)[C@]12C[C@H](CC(=O)NCc3cccc(C(F)(F)F)c3)C(=O)N(Cc3ccco3)C1=C[C@H](C(C)(C)C)O[C@@H]2C	-3	-1	1	/	0	/	/
O=C(NCc1ccco1)c1ccc(-c2ccc(Cl)cc2)o1	-1	-1	8	-1	0	/	/
Cc1ccc2nc(NC(=O)c3ccc(-c4nc5ccccc5s4)s3)sc2c1	-3	-2	-9	0	-3	/	/
Cc1cccc(NC(=O)Nc2nc3ncccn3c2-c2ccccc2)c1	-3	0	1	/	-2	/	/
CCCCCCCCN1CCS(=O)(=O)N(Cc2ccc(Cl)cc2)C(C(=O)OC)C1 (centres undefined)	0	-1	-2	/	1	/	/
O=C(NCC1COCCO1)C1CCN(S(=O)(=O)c2cccs2)CC1 (centres undefined)	-1	-1	2	/	0	/	/
O=C(/C=C/Nc1ccc(Oc2ccccc2Cl)cc1)c1ccco1	2	0	15*	3	1	17*	1
O=c1oc2cc(O)ccc2cc1-c1ccccc1	3	1	6	1	3	/	/
CC/C(=N\Nc1nncc2ccccc12)c1ccc(F)cc1	4	0	16*	0	1	16*	1
Cc1ccc(C(=O)Nc2ccc(N3CCCCC3)cc2)cc1	2	0	6	4	2	/	/
C=CCOc1cccc(/C=C/c2nc3ccccc3c(=O)[nH]2)c1	4	1.3*	15*	4	3	16*	1
Cc1ccc(C)c(N2CCN(c3cnn(-c4nc5ccccc5s4)c(=O)c3Cl)CC2)c1	5	0	14*	3	3.7*	12*	1
O=C(Nc1ccccc1F)O[C@@H]1CC[C@@]23CCCN2C(=O)CCC[C@H]3C1	1	-1	0	/	/	/	/
